Data published in PubChem BioAssay.
The list shows a part of the results. Values without a mark were called inactive. The source made the active and inactive calls.

Key:
[1] = target: Inward rectifier potassium channel 2 (Mus musculus) (UniProt P35561); experiment: PubChem AID 2345; conditions: HEK293 Kir2.1, FluxOR thallium flux fluorescence; at 10 µM; stronger effect = higher value;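 also: 0% = vehicle mean plus 3 SD and 100% = vehicle minus no-stimulus blank window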
[2] = target: Potassium voltage-gated channel subfamily KQT member 2 (Rattus norvegicus) (UniProt O88943); experiment: W236L mutant KCNQ2 current enhancers – cell-based, rat KCNQ2 W236L, CHO, automated patch clamp, mechanism study for KCNQ2 potentiator project (AID 2558); conditions: at 25 µM
Sequence of Potassium voltage-gated channel subfamily KQT member 2 (Rattus norvegicus) (O88943 whole entry W236L, looked up): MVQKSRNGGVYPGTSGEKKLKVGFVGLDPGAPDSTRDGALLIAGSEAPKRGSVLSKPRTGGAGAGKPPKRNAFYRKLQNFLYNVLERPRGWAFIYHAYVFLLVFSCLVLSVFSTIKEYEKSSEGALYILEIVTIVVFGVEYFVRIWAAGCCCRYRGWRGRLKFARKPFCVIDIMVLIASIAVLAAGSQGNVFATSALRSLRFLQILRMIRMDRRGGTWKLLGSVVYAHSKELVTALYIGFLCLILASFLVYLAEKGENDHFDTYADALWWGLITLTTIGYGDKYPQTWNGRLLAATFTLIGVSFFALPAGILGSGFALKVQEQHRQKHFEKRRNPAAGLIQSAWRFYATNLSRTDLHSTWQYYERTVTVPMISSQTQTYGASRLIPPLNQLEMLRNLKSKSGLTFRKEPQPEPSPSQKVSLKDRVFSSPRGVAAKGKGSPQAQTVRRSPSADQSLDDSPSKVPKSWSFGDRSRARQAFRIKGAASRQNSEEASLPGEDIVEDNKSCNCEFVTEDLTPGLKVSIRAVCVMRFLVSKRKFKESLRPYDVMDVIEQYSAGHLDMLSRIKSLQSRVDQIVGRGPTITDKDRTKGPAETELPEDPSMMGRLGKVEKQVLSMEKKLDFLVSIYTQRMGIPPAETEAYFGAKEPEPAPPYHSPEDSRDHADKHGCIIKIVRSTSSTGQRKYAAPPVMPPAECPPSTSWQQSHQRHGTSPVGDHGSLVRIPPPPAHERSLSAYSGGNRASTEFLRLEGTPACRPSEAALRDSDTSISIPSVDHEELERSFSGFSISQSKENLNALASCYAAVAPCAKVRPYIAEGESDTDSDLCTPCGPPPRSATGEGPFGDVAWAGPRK

Sequence of Inward rectifier potassium channel 2 (Mus musculus) (P35561 whole entry, looked up): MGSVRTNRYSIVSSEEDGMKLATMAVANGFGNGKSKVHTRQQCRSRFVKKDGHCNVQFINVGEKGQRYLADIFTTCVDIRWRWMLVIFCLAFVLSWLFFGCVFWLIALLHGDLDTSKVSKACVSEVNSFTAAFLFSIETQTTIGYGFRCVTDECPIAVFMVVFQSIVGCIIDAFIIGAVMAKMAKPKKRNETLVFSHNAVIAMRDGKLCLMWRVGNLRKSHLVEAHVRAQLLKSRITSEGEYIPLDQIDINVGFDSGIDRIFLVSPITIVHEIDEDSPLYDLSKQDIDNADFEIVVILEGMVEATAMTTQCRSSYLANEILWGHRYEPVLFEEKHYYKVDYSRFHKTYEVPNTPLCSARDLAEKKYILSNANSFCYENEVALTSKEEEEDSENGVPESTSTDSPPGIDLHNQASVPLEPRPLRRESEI

Q: Which activity over 3SD threshold [1] does the source give for `COc1cc(-n2c(=S)[nH]c3ccc(C)cc3c2=O)c(Cl)cc1Cl` here?
A: The activity over 3SD threshold was -22.9%.

Q: And the outcome [2]?
A: Its outcome is “inactive”.
